Reference: PubChem BioAssay
Several values for one entry are separate records, joined by “and”; a condition that tells them apart may be missing. Equal values may be shown once. Activity calls are given as the source filed them.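 The calls were made as follows: active = thallium flux through the channel raised or lowered by more than 3 SD from vehicle-only wells, actives on both sides; inactive = the rest.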

test system: F380Y/beta1; assay: BK channel mutant inhibitors and activators – cell-based, U2OS BacMam, thallium flux, beta subunits, selectivity assay, profiling panel (AID 1259406); conditions: U2OS BacMam BK variants, at 30 µM;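 also: initial slope of Thallos dye fluorescence rise after thallium is added; log ratio against the mean of 0.3% DMSO vehicle wells on the same plate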

Log fold change Tl+ flux, active:
OCCN1CCN(CCCN2c3ccccc3Sc3ccc(C(F)(F)F)cc32)CC1 0.117, CN[C@H]1CC[C@@H](c2ccc(Cl)c(Cl)c2)c2ccccc21 0.844 and 0.685, CN(CCOc1ccc(CC2SC(=O)NC2=O)cc1)c1ccccn1 (stereo not drawn) 0.17 and 0.199, CN1CCCC(n2nc(Cc3ccc(Cl)cc3)c3ccccc3c2=O)CC1 (stereo not drawn) 0.109

Log fold change Tl+ flux, inactive:
O=c1[nH]cc(F)c(=O)[nH]1 0.0119, CCc1nc(N)nc(N)c1-c1ccc(Cl)cc1 -0.116, CCc1cccc2c3c([nH]c12)C(CC)(CC(=O)O)OCC3 (stereo not drawn) 0.0385, Nc1ncn([C@@H]2O[C@H](CO)[C@@H](O)[C@H]2O)c(=O)n1 -0.0139, Cc1ccccc1C(OCCN(C)C)c1ccccc1 (stereo not drawn) 0.00351 and 0.0509, Cc1ccc(C)c(OCCCC(C)(C)C(=O)O)c1 0.07, NC(=O)c1cnccn1 0.0317, CCCCCCNC(=O)n1cc(F)c(=O)[nH]c1=O -0.0124, COC1=CC(=O)C[C@@H](C)[C@]12Oc1c(Cl)c(OC)cc(OC)c1C2=O -0.046, Cc1ncc([N+](=O)[O-])n1CC(C)O (stereo not drawn) -0.0446, N[C@@H](C(=O)N[C@@H]1C(=O)N2C(C(=O)O)=C(Cl)CS[C@H]12)c1ccccc1 -0.0714, CO[C@@]1(NC(=O)Cc2cccs2)C(=O)N2C(C(=O)O)=C(COC(N)=O)CS[C@@H]21 -0.00712, CN(C)CCOC(c1ccc(Cl)cc1)c1ccccn1 (stereo not drawn) 0.0451, Cc1onc(-c2c(Cl)cccc2Cl)c1C(=O)N[C@@H]1C(=O)N2[C@@H]1SC(C)(C)[C@@H]2C(=O)O -0.0941, COc1cc2nc(N(C)CCCNC(=O)C3CCCO3)nc(N)c2cc1OC (stereo not drawn) -0.0154, NS(=O)(=O)c1cc(C2(O)NC(=O)c3ccccc32)ccc1Cl (stereo not drawn) -0.0295, CN(C)CCc1c[nH]c2ccc(C[C@H]3COC(=O)N3)cc12 0.00826, Cc1ccc(-c2cc(C(F)(F)F)nn2-c2ccc(S(N)(=O)=O)cc2)cc1 -0.0387, O=S(=O)(O)CCS 0.0507, C/C=C/C(=O)N(CC)c1ccccc1C -0.0381, COc1ccc(OC)c(C(O)CNC(=O)CN)c1 (stereo not drawn) 0.0228, Cn1cnc([N+](=O)[O-])c1Sc1ncnc2nc[nH]c12 -0.0302, c1ccc2[nH]c(-c3cscn3)nc2c1 -0.00469, CCCNCC(O)COc1ccccc1C(=O)CCc1ccccc1 (stereo not drawn) 0.0626, NC(=O)N1c2ccccc2CC(=O)c2ccccc21 -0.0277, Cc1cn([C@H]2C[C@H](N=[N+]=[N-])[C@@H](CO)O2)c(=O)[nH]c1=O 0.0379, COc1ccccc1OCC(O)COC(N)=O (stereo not drawn) 0.0402, OC(CCN1CCCC1)(c1ccccc1)C1CCCCC1 (stereo not drawn) 0.0373, O=C1C(CCS(=O)c2ccccc2)C(=O)N(c2ccccc2)N1c1ccccc1 (stereo not drawn) 0.0248, COC(=O)Nc1nc2ccc(C(=O)c3ccccc3)cc2[nH]1 0.0198, CCn1cc(C(=O)O)c(=O)c2cc(F)c(N3CCN(C)CC3)cc21 -0.000461, NCc1ccc(S(N)(=O)=O)cc1 0.0173, Clc1ccc2c(c1)C(N1CCNCC1)=Nc1ccccc1O2 0.0215, CC(C)(C)NCC(O)COc1cccc2c1C[C@H](O)[C@H](O)C2 (stereo partly drawn) 0.00674, NS(=O)(=O)c1cc2c(cc1Cl)NC=NS2(=O)=O 0.0165

test system: F380Y/beta2Delta; assay: as above; conditions: U2OS BacMam BK variants, at 30 µM

Log fold change Tl+ flux, active:
NC(=O)c1cnccn1 -0.0799, OCCN1CCN(CCCN2c3ccccc3Sc3ccc(C(F)(F)F)cc32)CC1 0.167, CN[C@H]1CC[C@@H](c2ccc(Cl)c(Cl)c2)c2ccccc21 0.62 and 0.894, CCCNCC(O)COc1ccccc1C(=O)CCc1ccccc1 (stereo not drawn) 0.0815, OC(CCN1CCCC1)(c1ccccc1)C1CCCCC1 (stereo not drawn) 0.106, CN1CCCC(n2nc(Cc3ccc(Cl)cc3)c3ccccc3c2=O)CC1 (stereo not drawn) 0.144, Clc1ccc2c(c1)C(N1CCNCC1)=Nc1ccccc1O2 0.148

Log fold change Tl+ flux, inactive:
O=c1[nH]cc(F)c(=O)[nH]1 -0.0613, CCc1nc(N)nc(N)c1-c1ccc(Cl)cc1 0.0521, CCc1cccc2c3c([nH]c12)C(CC)(CC(=O)O)OCC3 (stereo not drawn) -0.0224, Nc1ncn([C@@H]2O[C@H](CO)[C@@H](O)[C@H]2O)c(=O)n1 0.0239, Cc1ccccc1C(OCCN(C)C)c1ccccc1 (stereo not drawn) 0.0734 and 0.0188, Cc1ccc(C)c(OCCCC(C)(C)C(=O)O)c1 0.0499, CCCCCCNC(=O)n1cc(F)c(=O)[nH]c1=O -0.0543, COC1=CC(=O)C[C@@H](C)[C@]12Oc1c(Cl)c(OC)cc(OC)c1C2=O 0.0194, Cc1ncc([N+](=O)[O-])n1CC(C)O (stereo not drawn) -0.00369, N[C@@H](C(=O)N[C@@H]1C(=O)N2C(C(=O)O)=C(Cl)CS[C@H]12)c1ccccc1 -0.0661, CO[C@@]1(NC(=O)Cc2cccs2)C(=O)N2C(C(=O)O)=C(COC(N)=O)CS[C@@H]21 -0.00432, CN(C)CCOC(c1ccc(Cl)cc1)c1ccccn1 (stereo not drawn) 0.0734, Cc1onc(-c2c(Cl)cccc2Cl)c1C(=O)N[C@@H]1C(=O)N2[C@@H]1SC(C)(C)[C@@H]2C(=O)O -0.00879, COc1cc2nc(N(C)CCCNC(=O)C3CCCO3)nc(N)c2cc1OC (stereo not drawn) 0.0311, NS(=O)(=O)c1cc(C2(O)NC(=O)c3ccccc32)ccc1Cl (stereo not drawn) -0.039, CN(C)CCc1c[nH]c2ccc(C[C@H]3COC(=O)N3)cc12 -0.0158, Cc1ccc(-c2cc(C(F)(F)F)nn2-c2ccc(S(N)(=O)=O)cc2)cc1 -0.0192, O=S(=O)(O)CCS 0.0371, C/C=C/C(=O)N(CC)c1ccccc1C -0.0171, COc1ccc(OC)c(C(O)CNC(=O)CN)c1 (stereo not drawn) -0.0267, Cn1cnc([N+](=O)[O-])c1Sc1ncnc2nc[nH]c12 -0.0522, c1ccc2[nH]c(-c3cscn3)nc2c1 -0.00898, NC(=O)N1c2ccccc2CC(=O)c2ccccc21 -0.0162, Cc1cn([C@H]2C[C@H](N=[N+]=[N-])[C@@H](CO)O2)c(=O)[nH]c1=O 0.00186, CN(CCOc1ccc(CC2SC(=O)NC2=O)cc1)c1ccccn1 (stereo not drawn) -0.0425 and 0.0999, COc1ccccc1OCC(O)COC(N)=O (stereo not drawn) -0.0478, O=C1C(CCS(=O)c2ccccc2)C(=O)N(c2ccccc2)N1c1ccccc1 (stereo not drawn) 0.0447, COC(=O)Nc1nc2ccc(C(=O)c3ccccc3)cc2[nH]1 -0.00923, CCn1cc(C(=O)O)c(=O)c2cc(F)c(N3CCN(C)CC3)cc21 -0.0112, NCc1ccc(S(N)(=O)=O)cc1 -0.0418, CC(C)(C)NCC(O)COc1cccc2c1C[C@H](O)[C@H](O)C2 (stereo partly drawn) 0.0306, NS(=O)(=O)c1cc2c(cc1Cl)NC=NS2(=O)=O -0.00499
